An excerpt weighted towards active compounds, which were near 3.4% of everything screened.
MITF primary – human MITF inhibition, primary screen. AlphaScreen MITF homodimerization, bead proximity signal. AID 1259374. inhibition, % at 2.6 µM. hit rate 0.91% among 650,000; in the data active = inhibition above about 50%;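 also: 0% = vehicle wells with protein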
Target sequence (O75030 whole entry, looked up): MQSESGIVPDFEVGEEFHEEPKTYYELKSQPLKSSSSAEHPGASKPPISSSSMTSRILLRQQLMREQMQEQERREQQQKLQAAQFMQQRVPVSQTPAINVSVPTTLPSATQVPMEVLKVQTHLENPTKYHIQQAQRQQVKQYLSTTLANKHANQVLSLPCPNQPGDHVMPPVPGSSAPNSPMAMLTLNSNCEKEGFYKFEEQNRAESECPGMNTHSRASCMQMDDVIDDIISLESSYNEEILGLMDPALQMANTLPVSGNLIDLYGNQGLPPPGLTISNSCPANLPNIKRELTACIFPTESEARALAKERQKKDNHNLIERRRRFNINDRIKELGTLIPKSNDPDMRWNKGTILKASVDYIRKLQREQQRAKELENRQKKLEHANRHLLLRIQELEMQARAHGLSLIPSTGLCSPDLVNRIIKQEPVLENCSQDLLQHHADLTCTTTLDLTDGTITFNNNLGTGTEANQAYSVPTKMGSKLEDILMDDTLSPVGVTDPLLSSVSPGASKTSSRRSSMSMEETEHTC
GPR151 activ – activators of human GPR151 | activation, % at 11.2 µM | hit rate 1% among 650,000 | PathHunter beta-arrestin GPR151 cells, luminescence | Q8TDV0; in the data active = activation above about 4.9%;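 also: 0% = median of compound wells and 100% = cells with positive control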
FBW7 activator – activators of human E3 ligase FBW7. AlphaScreen FBW7–phospho-cyclin E peptide binding, activator screen. AID 1259310. hit rate 0.13% among 650,000. normalized activity (activation), % at 26.1 µM; in the data active = normalized activity above about 1.9%;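 also: purified mutant Fbw7 with reduced substrate affinity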
TEAD-YAP inh – TEAD-YAP interaction inhibition; hit rate 1.4% among 640,000; inhibition, % at 9.12 µM; HEK-TIYL cells, TEAD-Gal4/YAP UAS-luciferase luminescence; AID 1259422; in the data active = inhibition above about 32%;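 also: 0% = median of test compound wells and 100% = reference inhibitor wells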
* marks the source's active call; other numbers are inactive results.

SMILES	MITF primary	GPR151 activ	FBW7 activator	TEAD-YAP inh
COc1ccc(C2=N/C(=C\c3ccc(OC)c(OC)c3)C(=O)O2)cc1	6.2	0.7	0.1	5.5
OCC1CCCCN1Cc1cc(Cl)c2cccnc2c1O (configuration not stated) (tested in a mixture with another compound)	65.8*	-0.3	-0.3	76.2*
O=C(CC12CC3CC(CC(Br)(C3)C1)C2)OCC(=O)c1ccccc1	2.1	2.8	0.0	66.9*
CC1CC(C)CN(CCCNC(=O)c2cnc(N3CCN(c4ncccn4)CC3)c3ccccc23)C1 (configuration not stated)	0.3	0.3	-0.1	6.9
CCOC(=O)c1nnn(CC(=O)Nc2ccc(C)c(C)c2)c1C(=O)OCC	4.2	1.4	0.0	5.3
Cc1ccc(C(C)(C)C)c(OCC(=O)Nc2nccs2)c1	10.8	-0.9	0.0	50.0*
CC(C)[C@@H](CO)Nc1ccnc2c(-c3ccccc3F)cnn12	10.1	2.6	0.1	55.6*
COc1ccc(C(=O)NCCNC(=O)c2ccc(NC(=O)C3CC3)cc2)c(OC)c1	10.3	0.9	0.3	-7.1
Cc1cc(=O)oc2c1ccc1oc(C(=O)c3ccc(Cl)cc3)c(-c3ccccc3)c12	-1.5	-0.2	-0.2	63.2*
COc1ccc(Cc2nnc(N/N=C/c3cc([N+](=O)[O-])ccc3O)[nH]c2=O)cc1OC	114.6*	1.8	-0.4	-2.0
COc1ccc(Cl)cc1C(=O)N1CCN(c2ccccc2)CC1	0.3	-1.0	-0.1	49.6*
COc1ccc(-c2nccc(Nc3cc(OC)c(OC)c(OC)c3)n2)cn1	5.4	0.4	-0.1	60.2*
CCOc1ccccc1CN1CCN(Cc2cc(=O)c3ccccc3[nH]2)CC1CCO (configuration not stated)	-8.3	-0.6	-0.1	47.9*
CCOC(=O)CN1CCN(c2ccc(Br)cn2)CC1	-8.0	-0.5	0.2	44.5*
O=C(Nc1ccc(Cl)cc1Cl)c1cc(F)ccc1[N+](=O)[O-]	4.1	-1.8	0.3	76.1*
Brc1ccc2ncnc(NCCc3ccccc3)c2c1	8.7	0.5	0.3	64.4*
COc1ccc(CNc2ccc(C(=O)Nc3ccc(C)cc3C)cc2[N+](=O)[O-])cc1	-11.7	-1.5	-0.1	55.7*
COc1ccc(/C=C(/NC(=O)c2ccc(Br)cc2)C(=O)NCC(=O)O)cc1	9.4	-0.6	0.1	-6.2
O=C(/C=C/c1cc2ccccc2o1)c1ccccc1OCc1ccccc1	18.0	0.8	0.1	-3.8
CC(=O)Nc1ccc(-c2cnc3cccc(-c4cccnc4)c3c2)cc1	16.5	1.5	0.0	0.0
COc1ccc(CCNC(=O)c2cccc([N+](=O)[O-])c2C)cc1OC	10.5	0.3	0.1	7.1
CC(C)OC(=O)C(=O)/C=C1\NC(C)(C)Cc2ccccc21	5.3	-0.6	-0.1	5.8
CC(=O)Nc1ncc2c(n1)CC(C)(C)CC2=O	9.4	0.8	0.1	-1.1
CC(C)(C)C(=O)Nc1ccc(-n2cc(-c3cnccn3)cn2)cc1	6.3	-2.0	0.1	-46.1
Clc1ccc2nc(-c3ccc(Br)cc3)cn2c1	-13.4	-0.2	0.0	-77.8
SMILES	MITF primary	GPR151 activ	FBW7 activator	TEAD-YAP inh
CCOC(=O)CSC1=C(C#N)C(c2ccc(F)cc2)CC(=O)N1 (configuration not stated)	14.7	-2.1	0.5	41.8*
CCOC(=O)C/C(C)=N/c1ccnn1-c1ccccc1	2.2	-4.0	-0.1	76.4*
COc1ccc(OCC(=O)Nc2ccc(NC(=O)c3ccccc3)cc2)cc1	-10.5	3.1	0.0	36.3*
CCOc1ccc(/C(O)=C2\C(=O)C(=O)N(c3nccs3)C2c2ccccc2)cc1 (configuration not stated)	-3.0	-0.4	-0.1	36.4*
Cc1cccc(C(=O)N(C)Cc2ccccc2)c1	-18.2	-1.3	-0.2	-1.9
Cc1ccc(-c2cnn3c(N4CCC(O)CC4)ccnc23)cc1C	2.2	0.0	0.3	-83.0
FC(F)(F)c1ccc(Nc2nc(NC3CC3)c3ncn(-c4ccccc4)c3n2)cc1	15.6	-0.4	-0.1	-8.0
COCCN=C1SC(C(=O)Nc2cccc(C#N)c2)C(N)=C1C(=O)N1CCN(C)CC1 (configuration not stated)	0.9	0.7	-0.1	-1.5
CCCNc1cc(C)nc(Nc2cccnc2)n1	1.4	-0.8	0.0	-1.2
Cc1ccc(NC(=O)c2nc[nH]c2C(=O)Nc2ccc(C)cc2)cc1	-21.9	2.4	0.0	2.6
COCCNc1nccn2c(-c3ccoc3)cnc12	6.6	-1.2	2.1*	-4.1
CCn1cnc2c(Nc3ccc(F)cc3)ncnc21	14.1	-9.8	0.6	33.9*
CC(=O)N/C(=N\c1nc(C)cc(C)n1)Nc1ccc2ccccc2c1	-4.8	0.5	0.0	52.1*
Cc1c(C(=O)N2CCC(c3nnc(-c4ccco4)o3)CC2)cnn1-c1ccccc1	-3.0	-1.7	0.3	-12.8
CS(=O)(=O)Nc1cccc(-c2cnn3c(N4CCOCC4)ccnc23)c1	4.2	-1.6	2.0*	-1.1
CCOC(=O)c1cccc(NS(=O)(=O)c2ccc3c(c2)oc(=O)n3C)c1	6.2	-1.1	0.0	25.5
c1ccc(CN2CCN(C3CCN(Cc4cccnc4)CC3)CC2)cc1	38.2	2.7	-0.1	0.3
COc1ccccc1/C=C(\NC(=O)c1ccccc1)C(=O)Nc1cccc(O)c1	20.4	-1.7	0.1	40.5*
CNc1ccc(Cl)cc1C(=O)c1cc(OC)c(OC)c(OC)c1	14.7	-0.4	-0.1	53.8*
O=C(NCc1ccccc1F)c1ccco1	4.0	1.0	-0.3	3.4
Cc1cc(C)c2c(N)c(C(=O)Nc3nccs3)sc2n1	0.0	-1.4	0.5	70.3*
CCN1/C(=C/c2ccc3ccccc3[n+]2CC)Sc2ccc(Br)cc21	16.1	1.1	-0.5	71.3*
Oc1cccc(-c2cnn3c(NCCc4ccccn4)ccnc23)c1	-12.7	0.1	-0.4	84.7*
COc1ccc(/C=C2\C=C(c3ccccc3)N(c3cccc4ccccc34)C2=O)cc1	18.1	-1.9	0.1	56.9*
CCN(CC)CCn1c2ccccc2c2cnc(N)c(C#N)c21	-3.1	0.6	-0.1	81.1*
SMILES	MITF primary	GPR151 activ	FBW7 activator	TEAD-YAP inh
CC(=O)c1ccc(C(=O)Nc2nc(-c3ccccc3)c(-c3ccccc3)s2)cc1	4.0	0.4	0.0	2.1
COc1cccc(-c2ccc3nnc(SCC(=O)N4CCN(c5ccccc5)CC4)n3n2)c1	13.4	-1.5	0.6	32.8*
CCOC(=O)N1CCN(C(=O)c2cc(OC)c(OC)cc2[N+](=O)[O-])CC1	6.3	-1.0	0.0	11.2
Cn1nc(C(C)(C)C)cc1C(=O)NCc1ccc2c(c1)CCO2	-3.2	-0.2	0.8	42.4*
O=C1NC(=O)N(c2ccc(F)cc2)C(=O)/C1=C\c1ccc(SCc2ccco2)o1	86.7*	0.8	-1.0	11.6
COc1cc2ccccc2cc1C(=O)N/N=C/c1cccs1	-9.4	-0.3	0.1	49.8*
